The values that follow come from PubChem BioAssay.

Unmarked numbers belong to inactive results. The rule behind the calls is not given here.

Pantothenate synthetase (Mycobacterium tuberculosis (strain ATCC 25618 / H37Rv)), sequence (P9WIL5 whole entry, looked up): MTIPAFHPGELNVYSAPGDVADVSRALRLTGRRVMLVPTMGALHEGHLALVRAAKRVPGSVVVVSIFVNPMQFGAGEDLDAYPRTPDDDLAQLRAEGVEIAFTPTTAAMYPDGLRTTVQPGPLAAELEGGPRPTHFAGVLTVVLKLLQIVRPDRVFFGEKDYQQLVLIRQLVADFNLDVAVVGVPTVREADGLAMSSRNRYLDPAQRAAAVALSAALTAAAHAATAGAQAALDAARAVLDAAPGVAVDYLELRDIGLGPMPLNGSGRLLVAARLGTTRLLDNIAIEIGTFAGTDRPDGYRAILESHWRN

The assay addresses Pantothenate synthetase (Mycobacterium tuberculosis (strain ATCC 25618 / H37Rv)) (UniProt P9WIL5). Briefly: Coupled enzyme confirmation of inhibitors against recombinant Mtb PanC (AID 375).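 Note: 0% = full reaction with vehicle and 100% = no enzyme background.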 The note with it: coupled enzyme assay; at 10 µM, hits give high values.
By inhibition is commonly meant the drop in the measured response relative to a control, in per cent. For the molecule `FC(F)(F)c1cc(-c2ccco2)nc(-n2nnc3ccccc32)n1`, the inhibition is 0%.
For the molecule `CC(C)(C)NC(=O)C(c1ccco1)N(C(=O)Cn1nnc(-c2ccc(F)cc2)n1)c1ccccc1` (stereo not given), the inhibition was 0%.
The value for `CCOC(=O)c1ccc(NC(=O)Nc2ccn(C)n2)cc1` was 0%; that for `Cc1cc(C)c2c(n1)nn1c(NCCCN3CCOCC3)cc(C)nc21` was 9%.
Regarding `Brc1c(NC2=NCCN2)ccc2nccnc12`, the inhibition was 0%.
Regarding `COc1ccc(C2=NOC(C(=O)NCc3ccc(F)cc3)C2)cc1OC` (stereo not given), the inhibition was 0%.
For `O=C(c1ccco1)N1CCN(S(=O)(=O)c2ccc(Oc3ccccc3)cc2)CC1`, the inhibition is 0%.
Under `COC(=O)C1C2C=CC3(CN(CC4CCCO4)C(=O)C13)O2` (stereo not given) stands 0%.
In the case of `Cc1cc(=O)n(CC(C)C)c(O)c1C#N`, the inhibition is 0%.
Under `CC(C)(C)C(=O)N=C1SC2CS(=O)(=O)CC2N1c1ccc2c(c1)OCO2` (stereo not given) stands 0%; under `CSc1nc2ccc(S(=O)(=O)N3CCOCC3)cc2s1`, 4%; under `O=c1oc2ccccc2n1CCc1ccccc1`, 4%.
`CCCCN(C)Cc1c(O)ccc2c(-c3ccccc3)cc(=O)oc12`: the inhibition is 1%.
The value for `O=C(Nc1ccc(S(=O)(=O)N2CCc3ccccc32)cc1)c1ccc2c(c1)OCO2` was 0%.
`COc1ccc(OC)c(C(=O)c2ccc(C(=O)O)cc2)c1`: the inhibition was 0%.
Regarding `CCCCC[C@H](O)/C=C/[C@H]1C=CC(=O)[C@@H]1C/C=C\CCCC(=O)O`, the inhibition is 0%.
Under `COc1ccc(C)cc1-n1nnnc1SCC(=O)Nc1cc(C)on1` stands 0%; under `COC(=O)c1ccc(-c2ccco2)n1Cc1nc(-c2ccc(OC)c(OC)c2)oc1C`, 2%.
As for `COc1ccc(-c2ccc(=O)n(Cc3cc(=O)n4ccccc4n3)n2)cc1`, the inhibition is 0%.
As for `COc1ccc(CCNC(=O)C2CCN(S(=O)(=O)c3cc(OC)ccc3OC)CC2)cc1`, the inhibition is 0%.
Under `Cn1c(CNc2nc(-c3ccccc3)cs2)nnc1SCC(=O)N1CCc2ccccc21` stands 0%; under `CCCCC(=O)NCCc1cc2ccc(OC)cc2[nH]c1=O`, 0%.
`CCOC(=O)C1CCN(C(=O)CN(c2ccc(Cl)c(C(F)(F)F)c2)S(C)(=O)=O)CC1`: the inhibition was 4%.
Turning to `COC(=O)c1cc(Oc2ccc(C(=O)OC)cc2N)cc(C(=O)OC)c1`, the inhibition is 0%.
In the case of `COc1ccc(S(=O)(=O)N2CCCC2C(=O)Nc2ccc(C)cc2)cc1` (stereo not given), the inhibition is 0%.
Consider `O=C(CCN1CCc2ccccc2C1)Nc1ccc2c(c1)OCO2`, for which the inhibition was 0%.
Consider `CC1CCN(C(=O)CSc2nc3c(cnn3-c3ccccc3)c(=O)[nH]2)CC1`, for which the inhibition is 0%.
Under `Cc1ccc(-c2nnc3c4ccccc4c(C)nn23)cc1NC(=O)c1ccco1` stands 0%; under `CCOc1ccccc1C1NC(=O)NC(C)=C1C(=O)OC1CCCC1C` (stereo not given), 2%.
In the case of `CC(=O)Nc1ccc(S(=O)(=O)Nc2nc3n(n2)C(c2ccccc2)CC(=O)N3)cc1` (stereo not given), the inhibition is 0%.
Regarding `O=C(O)COc1ccc(Oc2ccccc2)cc1`, the inhibition was 3%.
The value for `Cc1cc(C(F)F)n2ncc(C(=O)NC3CCCCCC3)c2n1` was 0%; that for `C=CCn1c(COc2ccc(Cl)cc2)nnc1SCC(=O)N1CC(=O)Nc2ccccc21` was 0%.
Under `CCOC(=O)c1cc(-c2nnc(-c3ccc(Oc4ccccc4)cc3)o2)c(C)nc1C` stands 0%.
`CCOc1ccc2c(c1)sc1nc(C(=O)OC)cc(=O)n12`: the inhibition was 0%.
Under `CCOC(=O)c1[nH]c(C)c(C(=O)Nc2ccc(C)cc2C)c1C` stands 1%; under `Cc1oc(-c2ccc(Cl)cc2)cc1-c1nn2c(-c3ccoc3C)nnc2s1`, 3%.
`CCCn1c(=N)n(CCOc2ccc(OC)cc2)c2ccccc21`: the inhibition is 0%.
As for `Cn1c(C(=O)Nc2ccc3c(c2)OCO3)cc2c(=O)n(C)c3ccccc3c21`, the inhibition is 0%.
With `Cc1sc(NC(=O)CSc2nc(N)n(CC(=O)c3ccccc3)n2)c(C#N)c1C`, the inhibition is 4%.
